From PubChem BioAssay (NCATS)
Records with an inconclusive call do not appear. The source made the active and inactive calls. Calls come from the whole dose curve; as a rule, active = well fitted cell-killing curve with a large enough effect; inconclusive = small, poorly fitted or top-dose-only effect, or effect the other way; inactive = flat fitted curve, though single readings scatter.

Experiments:
Assay in all cases: Primary qHTS to identify gynecologic anti-cancer compounds using libraries of approved drugs and bioactive compounds (AID 1345084); note: nearly all actives have a fitted effect of over 55% in size
C33A = details: Gynecologic cancer cell panel viability, ATPlite luminescence, 48 h; series mostly up to 57.5 µM
Summary of the method: (§1)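 Cytotoxicity screen measuring ATP content by luciferase luminescence. Each compound is applied at five concentrations for 48 h at 37 C with 5% CO2.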

CAOV3 = details: Gynecologic cancer cell panel viability, ATPlite luminescence, 48 h; series mostly up to 57.5 µM
Summary of the method: as §1

CASKI = details: Gynecologic cancer cell panel viability, ATPlite luminescence, 48 h; series mostly up to 57.5 µM
Summary of the method: as §1

Es-2 = details: Gynecologic cancer cell panel viability, ATPlite luminescence, 48 h; series mostly up to 57.5 µM
Summary of the method: as §1

HeLa = details: Gynecologic cancer cell panel viability, ATPlite luminescence, 48 h; series mostly up to 57.5 µM
Summary of the method: as §1

Hek293T = details: Gynecologic cancer cell panel viability, ATPlite luminescence, 48 h, control line for the selectivity index; series mostly up to 57.5 µM
Summary of the method: as §1

JEG-3 = details: Gynecologic cancer cell panel viability, ATPlite luminescence, 48 h; series mostly up to 57.5 µM
Summary of the method: as §1

OV90 = details: Gynecologic cancer cell panel viability, ATPlite luminescence, 48 h; series mostly up to 57.5 µM
Summary of the method: as §1

PA-1 = details: Gynecologic cancer cell panel viability, ATPlite luminescence, 48 h; series mostly up to 57.5 µM
Summary of the method: as §1

SKOV3 = details: Gynecologic cancer cell panel viability, ATPlite luminescence, 48 h; series mostly up to 57.5 µM
Summary of the method: as §1

Tov-21-G = details: Gynecologic cancer cell panel viability, ATPlite luminescence, 48 h; series mostly up to 57.5 µM
Summary of the method: as §1

Tov112D = details: Gynecologic cancer cell panel viability, ATPlite luminescence, 48 h; series mostly up to 57.5 µM
Summary of the method: as §1
% is set by controls: 0 for no effect and ±100 for the full control effect.

O=c1c2cccnc2n(-c2cccc([N+](=O)[O-])c2)c(=O)n1Cc1ccncc1
inactive: Potency (C33A) | Potency (CAOV3) | Potency (CASKI) | Potency (Es-2) | Potency (HeLa) | Potency (Hek293T) | Potency (JEG-3) | Potency (OV90) | Potency (PA-1) | Potency (SKOV3) | Potency (Tov-21-G) | Potency (Tov112D)

COc1c(C)c(OCC=C(C)C)cc2c1C(=O)NC2=O
inactive: Potency (C33A) | Potency (CAOV3) | Potency (CASKI) | Potency (Es-2) | Potency (HeLa) | Potency (Hek293T) | Potency (JEG-3) | Potency (OV90) | Potency (PA-1) | Potency (SKOV3) | Potency (Tov-21-G) | Potency (Tov112D)

C[C@@H]1C(=O)O[C@H]2CC34[C@H]5C[C@@H](C(C)(C)C)C36[C@@H](OC(=O)[C@@H]6O)OC4(C(=O)O5)[C@]21O (stereo partly specified)
inactive: Potency (C33A) | Potency (CAOV3) | Potency (CASKI) | Potency (Es-2) | Potency (HeLa) | Potency (Hek293T) | Potency (JEG-3) | Potency (OV90) | Potency (PA-1) | Potency (SKOV3) | Potency (Tov-21-G) | Potency (Tov112D)

CC(C)C(C#N)O[C@@H]1O[C@H](CO[C@@H]2OC[C@](O)(CO)[C@H]2O)[C@@H](O)[C@H](O)[C@H]1O (stereo partly specified)
inactive: Potency (C33A) | Potency (CAOV3) | Potency (CASKI) | Potency (Es-2) | Potency (HeLa) | Potency (Hek293T) | Potency (JEG-3) | Potency (OV90) | Potency (PA-1) | Potency (SKOV3) | Potency (Tov-21-G) | Potency (Tov112D)

NC(=O)c1cccc(-c2cc(O)cc(OC(=O)NC3CCCCC3)c2)c1
inactive: Potency (C33A) | Potency (CAOV3) | Potency (CASKI) | Potency (Es-2) | Potency (HeLa) | Potency (Hek293T) | Potency (JEG-3) | Potency (OV90) | Potency (PA-1) | Potency (SKOV3) | Potency (Tov-21-G) | Potency (Tov112D)

C/C=C(\C)C(=O)O[C@H]1[C@H](O)[C@]2(COC(C)=O)[C@H](O)C[C@]3(C)C(=CCC4[C@@]5(C)CC[C@H](O[C@@H]6O[C@H](C(=O)O)[C@@H](O[C@@H]7O[C@H](CO)[C@@H](O)[C@H](O)[C@H]7O)[C@H](O)[C@H]6O[C@@H]6O[C@H](CO)[C@@H](O)[C@H](O)[C@H]6O)[C@](C)(CO)C5CC[C@]43C)[C@@H]2CC1(C)C (stereo partly specified)
inactive: activity change, negative = cytotoxicity (C33A) 1.25% [at 11.6 µM] | activity change, negative = cytotoxicity (CAOV3) -14.1% [at 11.6 µM] | activity change, negative = cytotoxicity (CASKI) 1.43% [at 11.6 µM] | activity change, negative = cytotoxicity (Es-2) 5.46% [at 11.6 µM] | activity change, negative = cytotoxicity (HeLa) 15.8% [at 11.6 µM] | activity change, negative = cytotoxicity (Hek293T) 5.9% [at 11.6 µM] | activity change, negative = cytotoxicity (JEG-3) -4.88% [at 11.6 µM] | activity change, negative = cytotoxicity (OV90) -1.43% [at 11.6 µM] | activity change, negative = cytotoxicity (PA-1) 25.1% [at 11.6 µM] | activity change, negative = cytotoxicity (SKOV3) 20.3% [at 11.6 µM] | activity change, negative = cytotoxicity (Tov-21-G) 0.503% [at 11.6 µM] | activity change, negative = cytotoxicity (Tov112D) 7.17% [at 11.6 µM]

CC(C)N(C[C@H]1O[C@@H](n2cnc3c(N)ncnc32)[C@H](O)[C@@H]1O)C1CC(CCc2nc3ccc(C(C)(C)C)cc3[nH]2)C1 (stereo partly specified)
inactive: Potency (C33A) | Potency (CAOV3) | Potency (CASKI) | Potency (Es-2) | Potency (HeLa) | Potency (Hek293T) | Potency (JEG-3) | Potency (OV90) | Potency (PA-1) | Potency (SKOV3) | Potency (Tov-21-G) | Potency (Tov112D)

CN1C(=O)c2ccccc2-n2c(nc3ccccc3c2=O)/C1=C/c1ccccc1
inactive: Potency (C33A) | Potency (CAOV3) | Potency (CASKI) | Potency (Es-2) | Potency (HeLa) | Potency (Hek293T) | Potency (JEG-3) | Potency (OV90) | Potency (PA-1) | Potency (SKOV3) | Potency (Tov-21-G) | Potency (Tov112D)

CC(CCC1C(C(=O)O)=CC(=O)CC1(C)C)O[C@@H]1O[C@H](CO)[C@@H](O)[C@H](O)[C@H]1O (stereo partly specified)
inactive: Potency (C33A) | Potency (CAOV3) | Potency (CASKI) | Potency (Es-2) | Potency (HeLa) | Potency (Hek293T) | Potency (JEG-3) | Potency (OV90) | Potency (PA-1) | Potency (SKOV3) | Potency (Tov-21-G) | Potency (Tov112D)

CC1=CC(=O)C2C(C)(C)CCCC2(C)C12CCC1(COC(=O)C1)O2 (stereo unspecified)
inactive: Potency (C33A) | Potency (CAOV3) | Potency (CASKI) | Potency (Es-2) | Potency (HeLa) | Potency (Hek293T) | Potency (JEG-3) | Potency (OV90) | Potency (PA-1) | Potency (SKOV3) | Potency (Tov-21-G) | Potency (Tov112D)

COc1c2c(c(C)c3c1C(=O)OC3)O[C@@]1(C)C[C@@H](O)[C@]34O[C@](OC)(CC[C@]3(C)[C@H]1C2)OC4(C)C
inactive: Potency (C33A) | Potency (CAOV3) | Potency (CASKI) | Potency (Es-2) | Potency (HeLa) | Potency (Hek293T) | Potency (JEG-3) | Potency (OV90) | Potency (PA-1) | Potency (SKOV3) | Potency (Tov-21-G) | Potency (Tov112D)

OC[C@H]1O[C@@H](OC(CCCCc2ccc(O)cc2)CCc2ccc(O)cc2)[C@H](O[C@@H]2OC[C@](O)(CO)[C@H]2O)[C@@H](O)[C@@H]1O (stereo partly specified)
inactive: Potency (C33A) | Potency (CAOV3) | Potency (CASKI) | Potency (Es-2) | Potency (HeLa) | Potency (Hek293T) | Potency (JEG-3) | Potency (OV90) | Potency (PA-1) | Potency (SKOV3) | Potency (Tov-21-G) | Potency (Tov112D)

CO/N=C(/C(=O)N[C@@H]1C(=O)N2C(C(=O)O)=C(CSC(=O)c3ccco3)CS[C@H]12)c1csc(N)n1
inactive: Potency (C33A) | Potency (CAOV3) | Potency (CASKI) | Potency (Es-2) | Potency (HeLa) | Potency (Hek293T) | Potency (JEG-3) | Potency (OV90) | Potency (PA-1) | Potency (SKOV3) | Potency (Tov-21-G) | Potency (Tov112D)
